Data on 19 compounds can be found in PubChem BioAssay (NCI).

The panel holds about 79,000 compounds, 15% with a hit somewhere; the sample as a whole holds those more often. A number with no mark means an inactive call. Calls of active or inactive are those of the source. Cut-off read from the data, not from the text of the source: active = growth inhibition above about 70%; inactive = the rest.

Assay [1] in a line: NCI Yeast Anticancer Drug Screen. Data for the rad50 strain (AID 155).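 Note: 0% = growth of vehicle-only cultures of the same strain.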 The following applies: S. cerevisiae rad50 strain growth inhibition; at 50.0 µM; hits give high values. In outline: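 Vehicle-treated cultures provide the reference for the growth inhibition reported for compound-exposed, repair-deficient yeast.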
Assay [2] can be described thus: NCI Yeast Anticancer Drug Screen. Data for the mec2-1 strain (AID 157). The following applies: S. cerevisiae mec2-1 strain, at 50.0 µM, hits give high values. In a few lines:
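Growth inhibition is read against vehicle-treated controls after compound exposure of the mec2-1 yeast strain, which is defective in DNA damage repair or cell cycle control.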

Assay [3] is described as follows: NCI Yeast Anticancer Drug Screen. Data for the sgs1 mgt1 strain (AID 161).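 Note: 0% = growth of cultures given vehicle only.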 The following applies: S. cerevisiae sgs1 mgt1 strain, at 50.0 µM, hits give high values. In outline:
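This yeast growth screen uses a strain with defined DNA-repair lesions; compound-treated growth is compared with vehicle-treated growth.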

Assay [4] can be described thus: NCI Yeast Anticancer Drug Screen. Data for the cln2 rad14 strain (AID 165).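 Note: 0% = growth equal to vehicle treated cultures.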 The following applies: S. cerevisiae cln2 rad14 strain, at 50.0 µM, hits give high values. In a few lines:
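Growth inhibition, relative to vehicle-treated controls, is the read-out. The test organism is a yeast strain with defined genetic alterations, cln2 rad14.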

A short description of assay [5]: NCI Yeast Anticancer Drug Screen. Data for the bub3 strain (AID 167). The following applies: S. cerevisiae bub3 mutant strain, at 50.0 µM, hits give high values. In a few lines: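 Mutant yeast screening strain plus compound; vehicle-treated cultures serve as the 0% inhibition reference.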
Assay [6] in a line: NCI Yeast Anticancer Drug Screen. Data for the mlh1 rad18 strain (AID 175). The settings on record: S. cerevisiae mlh1 rad18 strain growth inhibition; at 50.0 µM; hits give high values. In a few lines:
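Cells of a genetically altered yeast strain, deficient in DNA damage repair, were treated with compound. Their growth was then compared with that of vehicle-treated cultures to give inhibition.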

Regarding `CC(=O)Oc1ccc(OC(C)=O)c([N+](=O)[O-])c1`, the growth inhibition in assay [1] is 24.1%; in assay [2], 17.2%; in assay [3] it was -1.65%; in assay [4], -9.75%; in assay [5] it was 1%; in assay [6] it was 29.2%.
In the case of `CC12C(=O)OC(=O)C1C1C=CC2C1` (centres undefined), the growth inhibition in assay [1] was 20.2%; in assay [2] it was 6.15%; in assay [3] it was -18.2%; in assay [4], -64.5%; in assay [5], -0.35%; in assay [6] it was 5.05%.
Consider `N#Cc1cnn(-c2ccccc2)c1N`, for which the growth inhibition is 25.5% in assay [1]; -7.4% in assay [2]; -0.3% in assay [3]; -0.85% in assay [4]; -4.3% in assay [5]; -1.45% in assay [6].
For `Cc1c([N+](=O)[O-])cc(C(C)(C)C)c(OC(=O)C(C)(C)C)c1[N+](=O)[O-]`, the growth inhibition in assay [1] was 53.4%; in assay [2] it was 44.9%; in assay [3], 59.8%; in assay [4], 41.5%; in assay [5], 92.4% (active); in assay [6] it was 54.3%.
Consider `CCOC(=O)CC1(CC(=O)OCC)OCCO1`, for which the growth inhibition in assay [1] is -6.2%; in assay [2], 7.1%; in assay [3], -2.05%; in assay [4], -4.15%; in assay [5] it was -28.8%; in assay [6], -26.2%.
Take `CC1(C)CCC(C)(C)c2cc(C(=O)O)ccc21`: the growth inhibition is 7.55% in assay [1]; 5.3% in assay [2]; 1.55% in assay [3]; 5.4% in assay [4]; 14.4% in assay [5]; 5.05% in assay [6].
As to `O=C1c2ccccc2S(=O)N1OCc1ccccc1` (centres undefined), the growth inhibition in assay [1] was -0.85%; in assay [2] it was 0.75%; in assay [3], 15.4%; in assay [4], -16.6%; in assay [5] it was 0.95%; in assay [6], 9.6%.
With `O/N=C/C(=Nc1ccc2ccccc2c1)NO`, the growth inhibition is 41% in assay [1]; 3.25% in assay [2]; -4.5% in assay [3]; -18.2% in assay [4]; -8.45% in assay [5]; 23.5% in assay [6].
Consider `Cc1cccc(NC(=O)CCCCCCCCC(=O)Nc2cccc(C)c2C)c1C`, for which the growth inhibition in assay [1] is -4.8%; in assay [2] it was 0.7%; in assay [3], -2.3%; in assay [4], -41.4%; in assay [5], -2.05%; in assay [6], 12.2%.
For the compound `CCN(CC)CCC(=O)c1ccc(Oc2ccc(Cl)cc2)cc1`, the growth inhibition in assay [1] is 96.8% (active); in assay [2], 83.8% (active); in assay [3] it was 99% (active); in assay [4] it was 80.2% (active); in assay [5], 98.9% (active); in assay [6], 99.2% (active).
For `CCCC1SCC(C)(C)NC1=O` (centres undefined), the growth inhibition was 4.85% in assay [1]; 3.25% in assay [2]; -1.9% in assay [3]; -18.4% in assay [4]; 7.05% in assay [5]; -2.4% in assay [6].
Turning to `CCN(CC)CCOC(=O)CCC(C)=O`, the growth inhibition in assay [1] was 6.35%; in assay [2], -31.5%; in assay [3], -7.65%; in assay [4], 0.8%; in assay [5], -9.1%; in assay [6], 7.45%.
In the case of `Cc1cc(N)c2cc(N)ccc2n1`, the growth inhibition in assay [1] is 99.6% (active); in assay [2] it was 99.5% (active); in assay [3], 99.4% (active); in assay [4], 64.7%; in assay [5], 99.2% (active); in assay [6], 98.2% (active).
Turning to `O=C(O)c1cccnc1C(=O)Nc1cccc2ccccc12`, the growth inhibition is 13.1% in assay [1]; 13.4% in assay [2]; 12.6% in assay [3]; 0.9% in assay [4]; 10.2% in assay [5]; -16.6% in assay [6].
For `C[Si](C)(CCCOC(N)=O)COC(N)=O`, the growth inhibition in assay [1] was -15.2%; in assay [2], -6.55%; in assay [3], -18.4%; in assay [4], -4.1%; in assay [5], 4.8%; in assay [6], -18.9%.
With `CCCCCCCC(=O)Nc1nnc(SCCCCCCCCCCSc2nnc(NC(=O)CCCCCCC)s2)s1`, the growth inhibition in assay [1] was -33.5%; in assay [2], -14.9%; in assay [3] it was -5.55%; in assay [4], -52.3%; in assay [5], -0.5%; in assay [6], -4.45%.
In the case of `COc1cccc2c1[C@@]1(C)C3C(=O)OC(C)(c4ccccc43)[C@@]1(C)C2=O` (some centres undefined), the growth inhibition was 39.4% in assay [1]; 20.7% in assay [2]; -7.45% in assay [3]; 23.1% in assay [4]; -4.1% in assay [5]; 9.35% in assay [6].
With `CCN(CC)/[N+]([O-])=N/OC`, the growth inhibition is -13.6% in assay [1]; -0.3% in assay [2]; 10.9% in assay [3]; 13.4% in assay [4]; 10.3% in assay [5]; 1.35% in assay [6].
With `NC(=O)c1ncnc2nc[nH]c12`, the growth inhibition in assay [1] is -14.2%; in assay [2], -42.5%; in assay [3], -9%; in assay [4], -29.1%; in assay [5], -20.4%; in assay [6], -10.6%.
